Measured values: PubChem BioAssay (Tox21)
Results filed as inconclusive are left out. Activity calls are given as the source filed them. Unless noted, calls follow the shape of the dose curve; as a rule, active = well fitted curve in the direction sought with a large enough effect in the repeat runs; inconclusive = weak or mixed curves; inactive = no such curve, though single readings can be large; an effect the other way counts as inactive or inconclusive.

Columns and labels:
[1] = A CellTox Green Cytotoxicity Assay to monitor cytotoxicity in HepG2 cells - 0 hour (AID 1224882); also: nearly all actives have a fitted effect of over 35% in size
Outline: (§1)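 Nonlytic assay: viable cells exclude the dye, so fluorescence scales with cell death. HepG2 at 600 cells/well, compounds added after 5 h, signal read across 40 h.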

[2] = A CellTox Green Cytotoxicity Assay to monitor cytotoxicity in HepG2 cells - 32 hour (AID 1224883); also: nearly all actives have a fitted effect of over 50% in size
Outline: as §1

[3] = A CellTox Green Cytotoxicity Assay to monitor cytotoxicity in HEK293 cells - 8 hour (AID 1224884); also: nearly all actives have a fitted effect of over 35% in size
Outline: (§2)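 Seeding of HEK293 cells together with cytotoxicity dye preceded a 5 h incubation at 37 C/5% CO2. Test compounds in DMSO were then added and fluorescence monitored across 40 h.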

[4] = qHTS RealTime-Glo MT Cell Viability Assay in HepG2 cells - 16 hour (AID 1224885); also: nearly all actives have a fitted effect of over 50% in size
Outline: (§3)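 qHTS, HepG2, 600 cells/well, RealTime-Glo (NanoLuc + prosubstrate) added with cells; 5 h preincubation; DMSO compound addition; 37 C; luminescence at 0/8/16/24/32/40 h.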

[5] = qHTS RealTime-Glo MT Cell Viability Assay in HEK293 cells - 8 hour (AID 1224887); also: top concentration of the series differs between compounds; nearly all actives have a fitted effect of over 50% in size
Outline: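 Tox21 screen in HEK293 using RealTime-Glo MT chemistry, with cells and reagent co-dispensed. Luminescence proportional to viable cell number was captured at intervals during 40 h compound exposure at 37 C.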

[6] = A CellTox Green Cytotoxicity Assay to monitor cytotoxicity in HEK293 cells - 16 hour (AID 1224888); also: nearly all actives have a fitted effect of over 35% in size
Outline: as §2

[7] = qHTS RealTime-Glo MT Cell Viability Assay in HepG2 cells - 0 hour (AID 1224889); also: nearly all actives have a fitted effect of over 50% in size
Outline: as §3

[8] = A CellTox Green Cytotoxicity Assay to monitor cytotoxicity in HepG2 cells - 8 hour (AID 1224890); also: nearly all actives have a fitted effect of over 45% in size
Outline: as §1

[9] = qHTS assay to identify small molecule antagonists of the estrogen receptor alpha (ER-alpha) signaling pathway using the BG1 cell line in the presence of 0.1 nM 17-beta-estradiol - cell viability counter screen (AID 1259241); also: nearly all actives have a fitted effect of over 40% in size
Outline: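 VM7Luc4E2 cells (endogenous ER-alpha, 4×ERE-luciferase), hormone-starved 5 days in charcoal-stripped FBS, were treated with compounds plus 0.1 nM 17beta-estradiol for 22 hr at 37C; viability read in same wells as CellTiter-Fluor live-cell protease fluorescence.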

[10] = qHTS assay to identify small molecule antagonists of the androgen receptor (AR) signaling pathway using the MDA cell line in the presence of 0.5 nM R1881 - cell viability counter screen (AID 1259242); also: nearly all actives have a fitted effect of over 45% in size
Outline: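 R1881 at 0.5 nM final stimulated MDA-kb2 cells during 16 hr compound treatment at 37C. Cytotoxicity read: CellTiter-Fluor fluorescence after 30 min.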

[11] = qHTS assay to identify small molecule HDAC inhibitors (AID 1259364);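 also: wild-type HCT-116 cells with endogenous class I/II HDAC activity; top concentration of the series differs between compounds; nearly all actives have a fitted effect of over 45% in size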
Outline: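 Relative class I and II HDAC activity is taken from the luminogenic signal in HCT-116 cells, with compound exposure 2 hr and reagent development 30 min at room temperature.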

[12] = qHTS assay to identify small molecule HDAC inhibitors - cell viability counter screen (AID 1259365)
Outline: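 Wild-type HCT-116 cells were seeded at 1,500 per well, incubated overnight at 37 C, then exposed to compounds in DMSO for 2hr. Viability was read by CellTiter-Glo luminescence after 30min at room temperature.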

[13] = qHTS assay to identify small molecule antagonists of the sonic hedgehog signaling (Shh) pathway - cell viability counter screen (AID 1259367); also: nearly all actives have a fitted effect of over 55% in size
Outline: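 NIH/3T3-derived Gli1-Luc reporter cells (2,000 per well) rested 4 hr at 37 C, then received DMSO compounds plus conditioned medium. After 23 hr of treatment, CellTiter-Fluor was added for 1 hr at 37C and fluorescence read.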

[14] = qHTS assay to identify small molecule agonists of the sonic hedgehog signaling (Shh) pathway (AID 1259368; calls by dose curve; also: series mostly up to about 92 µM; nearly all actives have a fitted effect of over 15% in size)
Outline: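 Mouse fibroblast (NIH/3T3) reporter cells with stably integrated Gli1-Luc were treated 24 hr with compound; firefly luciferase luminescence served as the read-out.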

[15] = qHTS assay to identify small molecule antagonists of the sonic hedgehog signaling (Shh) pathway (AID 1259369; calls by dose curve; also: nearly all actives have a fitted effect of over 45% in size; also: potency is read from the fitted curve at half-maximal effect)
Outline: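 Conditioned medium drives Shh signalling in 3T3Gli1-Luc cells; compounds in DMSO co-applied, 24hr at 37 C, then luciferase luminescence.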

[16] = biological target: Androgen receptor (Homo sapiens) (UniProt P10275); test: qHTS assay to identify small molecule antagonists of the androgen receptor (AR) signaling pathway using the MDA cell line in the presence of 0.5 nM R1881 (AID 1259243); also: nearly all actives have a fitted effect of over 50% in size
Sequence of Androgen receptor (Homo sapiens) (P10275 whole entry, looked up): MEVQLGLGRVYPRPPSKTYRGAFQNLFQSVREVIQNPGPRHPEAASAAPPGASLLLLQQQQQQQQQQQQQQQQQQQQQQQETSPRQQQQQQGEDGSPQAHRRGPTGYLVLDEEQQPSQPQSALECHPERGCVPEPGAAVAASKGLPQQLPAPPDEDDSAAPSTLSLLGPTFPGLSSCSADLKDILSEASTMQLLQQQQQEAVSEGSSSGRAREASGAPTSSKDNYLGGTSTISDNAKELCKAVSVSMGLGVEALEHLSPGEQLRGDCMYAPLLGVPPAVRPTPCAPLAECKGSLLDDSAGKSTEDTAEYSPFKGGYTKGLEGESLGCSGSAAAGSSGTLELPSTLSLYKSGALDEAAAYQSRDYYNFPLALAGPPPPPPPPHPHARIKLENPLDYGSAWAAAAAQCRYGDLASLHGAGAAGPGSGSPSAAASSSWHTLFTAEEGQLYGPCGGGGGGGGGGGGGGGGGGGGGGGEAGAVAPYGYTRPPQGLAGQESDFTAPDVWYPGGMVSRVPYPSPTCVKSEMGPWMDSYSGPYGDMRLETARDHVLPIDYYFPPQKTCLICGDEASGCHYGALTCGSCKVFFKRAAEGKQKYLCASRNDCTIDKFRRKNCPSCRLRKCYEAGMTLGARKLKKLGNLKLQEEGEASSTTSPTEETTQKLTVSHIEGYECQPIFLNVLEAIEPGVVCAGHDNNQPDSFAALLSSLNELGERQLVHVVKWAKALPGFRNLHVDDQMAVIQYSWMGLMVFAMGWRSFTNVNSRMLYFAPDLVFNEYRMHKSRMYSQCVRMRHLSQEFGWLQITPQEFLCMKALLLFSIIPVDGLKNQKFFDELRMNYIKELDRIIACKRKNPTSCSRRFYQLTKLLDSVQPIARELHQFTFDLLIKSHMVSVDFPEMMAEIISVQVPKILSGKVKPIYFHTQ
Outline: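 We exposed MDA-kb2 cells to compounds under 0.5 nM R1881 stimulation for 16 hr at 37C and quantified MMTV-driven luciferase by luminescence.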

[17] = biological target: Estrogen receptor (Homo sapiens) (UniProt P03372); test: qHTS assay to identify small molecule antagonists of the estrogen receptor alpha (ER-alpha) signaling pathway using the BG1 cell line in the presence of 0.1 nM 17-beta-estradiol (AID 1259244); also: nearly all actives have a fitted effect of over 50% in size; also: potency is read from the fitted curve at half-maximal effect
Sequence of Estrogen receptor (Homo sapiens) (P03372 whole entry, looked up): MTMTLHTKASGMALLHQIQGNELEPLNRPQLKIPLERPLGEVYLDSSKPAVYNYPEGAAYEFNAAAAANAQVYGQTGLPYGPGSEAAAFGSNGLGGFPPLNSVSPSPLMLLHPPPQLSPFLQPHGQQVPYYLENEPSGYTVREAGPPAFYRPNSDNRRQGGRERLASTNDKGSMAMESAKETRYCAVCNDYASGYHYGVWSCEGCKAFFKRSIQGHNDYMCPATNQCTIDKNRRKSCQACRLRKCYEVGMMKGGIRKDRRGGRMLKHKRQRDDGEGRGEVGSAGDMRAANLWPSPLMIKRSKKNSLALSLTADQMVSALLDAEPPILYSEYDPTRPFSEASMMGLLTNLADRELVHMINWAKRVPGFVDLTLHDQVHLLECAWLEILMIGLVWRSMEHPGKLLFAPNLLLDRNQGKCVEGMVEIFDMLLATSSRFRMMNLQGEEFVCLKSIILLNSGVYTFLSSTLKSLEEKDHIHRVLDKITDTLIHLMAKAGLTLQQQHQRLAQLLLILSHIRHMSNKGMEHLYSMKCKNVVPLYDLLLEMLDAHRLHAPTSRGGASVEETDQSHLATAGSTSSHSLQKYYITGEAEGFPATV
Outline: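 VM7Luc4E2; 4xERE-luciferase; 0.1 nM E2 final; 22 h co-incubation, 37C; ONE-Glo luminescence after 30 min at room temperature.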

[18] = qHTS assay to identify small molecule phospholipidosis (PLD) inducers (AID 1259344; active = well fitted curve in the direction sought with a large enough effect; an effect the other way counts as inactive or inconclusive)
Outline: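 HepG2 cells on collagen I, attached 4 h at 37 C, were co-treated with compound and LipidTOX Red dye for 24 h at 37 C, then fixed with paraformaldehyde plus Hoechst 33342 and imaged by high-content microscopy for phospholipid accumulation.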

[19] = qHTS assay to identify small molecule agonists of the sonic hedgehog signaling (Shh) pathway - cell viability counter screen (AID 1259366); also: nearly all actives have a fitted effect of over 50% in size
Outline: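 NIH/3T3-derived 3T3 Gli1-Luc cells (stable Gli1-responsive firefly luciferase reporter) were seeded, rested 4 hr at 37 C/5% CO2, then exposed to compounds in DMSO for 24 hr; viability was read by CellTiter-Fluor fluorescence in the same wells.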

[20] = qHTS RealTime-Glo MT Cell Viability Assay in HEK293 cells - 24 hour (AID 1224886)
Outline: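 Assay medium contained NanoLuc luciferase plus cell-permeant prosubstrate, added with HEK293 cells at 600 cells/well. After 5 h at 37 C/5% CO2 compounds were added; plates stayed at 37 C for 40 h with serial luminescence reads.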

Measured: Potency

Nc1cc(C(=O)O)c(O)c(S(=O)(=O)O)c1
not listed: [16] | [17] | [18] | [19] | [20]
inactive: all other assays above

CN1CCN(C(c2ccccc2)c2ccccc2)CC1
not listed: [6] | [9] | [13] | [15] | [19] | [20]
inactive: all other assays above

CCOCC(O)COc1ccc(NC(=O)CC[S+](C)C)cc1 (centres undefined)
not listed: [16] | [19] | [20]
inactive: all other assays above

COc1cc2nc(N(C)CCCNC(=O)C3CCCO3)nc(N)c2cc1OC (centres undefined)
active: [17] 23.7 µM | [15] 13.3 µM
not listed: [9] | [12] | [16] | [19] | [20]
inactive: all other assays above

OC[C@H]1O[C@@H](OCCc2ccc(O)cc2)[C@H](O)[C@@H](O)[C@@H]1O
not listed: [16] | [20]
inactive: all other assays above

Brc1c2ccccc2cc2ccccc12
not listed: [5] | [16] | [18] | [20]
inactive: all other assays above

COC(C)OC
not listed: [5] | [6] | [13] | [16] | [18] | [19]
inactive: all other assays above
